The whole screen tested about 420,000 compounds, of which about 50,000 (12%) were called active. Not shown: some 26% with an inconclusive outcome. Only a selection was taken, and actives are over-represented in it overall. Values without a mark were called inactive. Calls follow the shape of the dose curve; as a rule, active = well fitted inhibition curve with a large enough effect; inconclusive = small, poorly fitted or top-dose-only effect; inactive = flat fitted curve, though single readings scatter.
Test: qHTS for Inhibitors of human tyrosyl-DNA phosphodiesterase 1 (TDP1): qHTS in cells in presence of CPT; also: nearly all actives have a fitted effect of over 55% in size
Conditions: chicken DT40 Tdp1-/-;hTDP1 cells + 20 nM CPT, ATP luminescence, 48 h; series mostly up to 46.2 µM; activity change, negative = growth inhibition: at the top concentration
Outline: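 Chicken DT40 Tdp1-/- cells stably complemented with human TDP1 were seeded at 400 cells/well in medium containing 20 nM camptothecin, exposed to pin-transferred compounds, and grown at 37 °C for at least 48 hr. Viability was read as ATP luminescence.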
% is scaled to controls: 0 for no effect and ±100 for the full control effect; potency is read from the fitted curve at half-maximal effect.

Structure (SMILES) | activity change, negative = growth inhibition | Potency
CSCC(=O)N1CCCC(C(=O)c2cc(F)ccc2F)C1 (stereo not drawn) | -5% | 
COc1cc(C(=O)NC2CCN(C)CC2)ccc1Nc1ncc2c(n1)N(C1CCC(O)CC1)CCC(=O)N2C (stereo not drawn) |  | 16.4 µM (active)
Cc1ccc(C)c(-c2nnc(NC(=O)CS(=O)(=O)c3ccccc3)o2)c1 |  | 11.6 µM (active)
Cn1cc(S(=O)(=O)NC(c2ccccc2)c2ccccc2)c(=O)n(C)c1=O | -14.7% | 
O=S1(=O)CSCS(=O)(=O)C1 | -1.82% | 
COc1cccc(NC(=O)C2C(c3ccccc3)C2(Cl)Cl)c1 (stereo not drawn) |  | 29.1 µM (active)
COC(=O)C1(C)NC(c2ccc(F)cc2)C2C(=O)N(c3ccccc3)C(=O)C21 (stereo not drawn) | 10% | 
COc1cc(NC(=O)c2ccc(CNc3c(N4CCCC4)c(=O)c3=O)cc2)cc(OC)c1OC | 1.21% | 
COc1ccc(Cl)cc1C=CC=NNC(=O)c1ccncc1 | -28.1% | 
COc1cc(OC)c(C(=O)NNC(=O)c2ccc(NS(=O)(=O)c3cccs3)cc2)cc1OC | -4% | 
CN(C)CCNC(=O)Nc1cccc(Cl)c1Cl | -13.2% | 
CCOC(=O)C1=C(c2ccccc2)NC(=O)NC1c1cc(OC)c(OC)cc1OC (stereo not drawn) | 3.86% | 
COc1cc(/C=C/c2ccc(/C=C/c3cc(OC)c(OC)c(OC)c3)cc2)cc(OC)c1OC | -24.1% | 
COCCN(C(=O)CCC(=O)Nc1nccs1)C(C(=O)NC(C)(C)C)c1ccc(Cl)cc1 (stereo not drawn) | -4.68% | 
O=C1CC(=O)Nc2cc(S(=O)(=O)N3CCN(c4cccc(C(F)(F)F)c4)CC3)ccc2N1 | 5.71% | 
CC(OC(=O)c1ccccc1N1C(=O)C2C3CCC(C3)C2C1=O)C(=O)c1ccccc1 (stereo not drawn) | -11.2% | 
O=C(COC(=O)c1cccnc1Cl)NC12CC3CC(CC(C3)C1)C2 | -1.45% | 
CCOc1ccc(NC(=O)CN(C)C(=O)CSc2ccccc2)cc1OCC | -19.4% | 
CN(C)C(CNC(=O)c1cccc(S(=O)(=O)Nc2ccc(Br)cc2)c1)c1ccco1 (stereo not drawn) | 4.66% | 
CCNC(=S)Nc1ccc(OC(F)(F)F)cc1 | -16% | 
COc1ccc(N2CCN(C(=O)[C@@H](NC(=O)c3cc(OC)cc(OC)c3)C(C)C)CC2)cc1 |  | 14.6 µM (active)
COc1ccccc1CNS(=O)(=O)CC12CCC(CC1=O)C2(C)C (stereo not drawn) | -2.24% | 
COc1ccc(C(CNC(=O)COc2ccc([N+](=O)[O-])cc2)N2CCCCC2)cc1 (stereo not drawn) | -15.2% | 
Cc1ccc(S(=O)(=O)NCCC(=O)NCc2ccc(Cl)cc2)cc1C | -13.5% | 
O=C(N/N=C/c1cc2c(cc1Br)OCO2)C1COc2ccccc2O1 (stereo not drawn) | -12.4% | 

Structure (SMILES) | activity change, negative = growth inhibition | Potency
NC(=O)C1=C[C@@H](c2ccc3c(c2)OCO3)C[C@@H](OCCCCO)O1 | 21.5% | 
CCCN(CC1CC1)C(=O)COC(=O)c1ccc(C)cc1O | 6.29% | 
O=C(Nc1ccc(NC(=O)c2ccc3c(c2)OCO3)cc1)c1cccc(Cl)c1 | 12% | 
CN(C(=O)c1cccc([N+](=O)[O-])c1)c1ccccc1C(=O)NCc1ccccc1 | 2.21% | 
COC(=O)C(C)Sc1nc2c(c(=O)n(C)c(=O)n2C)n1Cc1cccc(C)c1 (stereo not drawn) | -18.2% | 
CC(OC(=O)c1cccnc1Cl)C(=O)NC1CCCCC1 (stereo not drawn) | 2.06% | 
O=S(=O)(NC1CCCC1)c1ccc(-n2cnnn2)cc1 | 13% | 
COc1ccc(/C=C/c2nnc(NC(=O)C(C)C)s2)cc1 | -1.28% | 
CCc1noc(C)c1C(=O)NCCN1Cc2cc(OC)ccc2OC(CC)C1 (stereo not drawn) | -8.71% [at 9.04 µM] | 
Cc1cc(=O)n2nc(N3CCCC(C(=O)NCc4cccc(Cl)c4)C3)sc2n1 (stereo not drawn) | -1.83% | 
O=C(Nc1nonc1-c1ccc(Cl)cc1)c1ccco1 | -16.8% | 
O=C(Nc1cc(Cl)ccc1N1CCOCC1)c1ccc(N2CCCC2=O)cc1 | -12.9% | 
CCc1nnc(NC(=O)CSc2nc3ccccc3c(=O)n2CCCOC)s1 | -8.33% | 
COc1ccc(NC(=O)CC2C(=O)OCC3CCCCN32)cc1Cl (stereo not drawn) | 3.07% | 
CC1Cc2ccccc2N1S(=O)(=O)c1cccc(C(=O)OCC(=O)N2CCOCC2)c1 (stereo not drawn) | -10.9% | 
COc1cc(C(=O)NCCS(=O)(=O)N2CCN(c3ccccc3)CC2)cc(OC)c1OC |  | 20.6 µM (active)
CC(Oc1ccc2ccccc2c1)C(=O)NNC(=S)NC(=O)c1ccco1 (stereo not drawn) |  | 23.1 µM (active)
CC(C)CN(C(=O)Cn1c(=O)cnc2ccccc21)C1CCS(=O)(=O)C1 (stereo not drawn) | 0.278% | 
CCOc1ccc(NC(=O)c2ccc(NC(=O)C3CCCO3)cc2)cc1 (stereo not drawn) | 0.978% | 
Cc1cc(OCCCN2CCN(Cc3ccccc3)CC2)ccc1[N+](=O)[O-] |  | 23.1 µM (active)
CC(C)Sc1nnc([C@H](Cc2ccccc2)NC(=O)OC(C)(C)C)o1 | 9.14% | 
O=C(Nc1cccc(C(F)(F)F)c1)c1ccc(N2CCNCC2)c([N+](=O)[O-])c1 |  | 14.6 µM (active)
COC(=O)COc1ccc(S(=O)(=O)Nc2ccc(NC(C)=O)cc2)cc1 | -10.2% | 
O=C(/C=C/c1ccco1)NC(=S)N1CCCCC1 | -15% | 
CCC(CC)C(=O)N1CC(=O)Nc2ccc(Br)cc2C1c1ccccc1 (stereo not drawn) |  | 23.1 µM (active)

Structure (SMILES) | activity change, negative = growth inhibition | Potency
Cn1c(=O)cc(OCC(=O)N2CCN(c3ccccc3F)CC2)c2ccccc21 | -0.224% | 
Cc1nn(-c2ccccc2)c(C)c1/C=N/NC(=O)CSc1nc2ccccc2c(=O)n1-c1ccccc1 |  | 16.4 µM (active)
O=C(O)c1cc(S(=O)(=O)Nc2ccc3cn[nH]c3c2)ccc1Br | -23% | 
Cc1cc(C)cc(NC(=O)CCN2C(=O)c3ccccc3C2=O)c1 | -4.76% | 
CCn1cc2nc(SCc3cccc(F)c3)n(CCc3ccccc3)c(=O)c2n1 |  | 16.4 µM (active)
S=C(NCCc1ccccc1)N1CCn2cccc2C1c1ccncc1 (stereo not drawn) |  | 18.4 µM (active)
Cc1ccccc1Nc1nc(N)nc(CSc2ccccc2)n1 | 11.7% | 
COC(=O)c1c(C)oc2ccc(N(C(=O)Oc3ccccc3)S(=O)(=O)c3ccccc3)cc12 |  | 20.6 µM (active)
COC(=O)C1(C)NC(c2ccc(C)cc2)C2C(=O)N(c3ccc(F)cc3)C(=O)C21 (stereo not drawn) | -1.12% | 
C/C(=N\NC(N)=S)c1ccncc1 | -2.26% | 
O=C1/C(=C/c2cccs2)CCc2ccccc21 | -33% | 
O=C(Cc1csc(Nc2nc(=S)[nH]c3ccccc23)n1)NCCCN1CCN(c2cccc(Cl)c2)CC1 |  | 16.4 µM (active)
CC(=O)Nc1ccc(NC(=O)COc2ccc(-c3ccccc3)cc2)cc1 | -14.1% | 
CC1=C(C)CC(C(=O)NNC(=O)c2csc3c2CCC(C(C)(C)C)C3)C(C(=O)O)C1 (stereo not drawn) | 3.49% | 
O=C(COc1ccccc1)N1CCc2ccccc2C1 | -6.77% | 
Cc1nnc(-c2ccc(Oc3ccc(C)c(C)c3)c([N+](=O)[O-])c2)o1 |  | 16.4 µM (active)
COc1ccc(C(O)C(O)(C(=O)OC(C)C)c2ccc(C)cc2)cc1 (stereo not drawn) | -4.68% | 
CC1CCCCN1S(=O)(=O)CCNC(=O)c1ccccc1 (stereo not drawn) | -22.8% | 
Fc1ccc2[nH]c3c(N4CCN(Cc5ccc6c(c5)OCO6)CC4)ncnc3c2c1 |  | 2.31 µM (active)
C=CCN1C=C(C(=O)c2ccccc2)C(=O)CC1 | 11.1% | 
O=C(OCc1nc2ccccc2[nH]1)C1CCCCC1 | -15.7% | 
N#CC1(NC(=O)COC(=O)CSc2ccc(F)cc2)CCCCC1 | -20.6% | 
O=C(CC12CC3CC(CC(C3)C1)C2)NCc1ccco1 | -12.8% | 
COc1cccc(C2C(C(=O)Nc3ccc(C)cc3C)=C(C)Nc3c(C(=O)Nc4ccccc4)cnn32)c1 (stereo not drawn) | -11.3% | 
O=C(COC(=O)c1cccnc1Cl)NC(=O)NC1CCCCC1 | -26.5% | 

Structure (SMILES) | activity change, negative = growth inhibition | Potency
Clc1ccc(CN2CCCCCC2)cc1Cl | -1.23% | 
Cc1cc(-c2ccccc2)nc(N2CCC(C(=O)NC34CC5CC(CC(C5)C3)C4)CC2)n1 | -20% | 
COc1ccc(CC(=O)Nc2ccccc2NC(=O)c2ccco2)cc1OC | -0.664% | 
COc1cccc(CNC(=O)C2CCCN(S(=O)(=O)N3CC(C)CC(C)C3)C2)c1 (stereo not drawn) | -22.7% | 
Cn1c(CCC(=O)Nc2ccccc2F)nnc1SCC(=O)Nc1ccccc1Cl | 0.558% | 
CN(N)c1nc(N2CCCC2)nc(N2CCCC2)n1 | -2.65% | 
CSc1ccccc1C(=O)NCc1ccccc1 | 1% | 
Cc1cc(NC(=O)/C=C/C(=O)N(CC(=O)NC2CCCC2)c2ccc(F)cc2)no1 | 8.35% | 
CC1(C(=O)Nc2cccc3cccnc23)CCN1C(=O)CCC1CCCC1 (stereo not drawn) |  | 16.4 µM (active)
Cc1cc(C)cc(OCC(=O)Nc2ccc(S(=O)(=O)Nc3ccccn3)cc2)c1 | -11.1% | 
Cc1nc2ccccn2c(=O)c1NC(=O)c1c(F)cccc1F | -6.49% | 
Nc1nc(N)c(N=O)c(N)n1 | -0.158% | 
COc1ccccc1S(=O)(=O)NCc1ccc(C(=O)N(C)Cc2ccc(F)cc2)cc1 |  | 20.6 µM (active)
Cc1nc(NNC(=O)c2ccccc2)cc(-c2ccccc2)n1 | -14.5% | 
CCCCCCCCn1c2c(c(=N)c3c1CCC3)CCCC2 |  | 0.92 µM (active)
O=C(Nc1cccc2ccccc12)N1CCN(Cc2ccc3c(c2)OCO3)CC1 | -19.1% | 
CC1CN(C(=O)c2cc(COc3c(F)cccc3F)on2)CCN1C (stereo not drawn) | -11.5% | 
CC(=O)Nc1ccc(S(=O)(=O)NC(C)C(=O)OCCOc2ccc(F)cc2)cc1 (stereo not drawn) | -20.5% | 
Cc1c(NC(=O)Nc2ccc(F)c(Cl)c2)c(=O)n(-c2ccccc2)n1C | -2.31% | 
OCCN1CCN(c2ncnc3c2ncn3[C@H]2CN(Cc3ccco3)C[C@@H](CO)O2)CC1 | -19.2% | 
COc1ccc(-n2nnnc2CNC(=O)c2ccc3ccccc3c2)cc1 | -13.1% | 
CCCCn1nc(C(=O)OCC(=O)Nc2sccc2C(N)=O)c2ccccc2c1=O | 1.03% | 
COc1ccc(C2=NO[C@@H]3C(=O)N(Cc4ccccc4)C(=O)[C@H]23)cc1OC | 3.64% | 

Reference: PubChem BioAssay AID686979 (National Center for Advancing Translational Sciences (NCATS), 2013)
